Laboratory results as given in the supplement of paper PMC10498489.
Among all 2,300 compounds or so, about 330 (14%) showed activity.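 Rule for the calls: active = median modified Z-score above 1.96; inactive = 1.96 or below.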 Only a sample is shown.

Tested on: HepG2 Srxn1-GFP reporter cells (+30 nM CDDO-Me)
Test: Srxn1-GFP intensity median modified Z-score relative to plate median; higher = stronger NRF2 / oxidative stress reporter activation, active = hit call of the paper
Details: 10 µM; exposure time: 24h
How it was run: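 HepG2 Srxn1-GFP BAC reporter cells were seeded at 20,000 per well in 96-well plates and co-exposed for 24 h to compound at 10 μM and an NRF2 activator at 30 nM, with DMSO at ≤0.1%, in three replicate plates. Cells were fixed with formaldehyde, stained with Hoechst and imaged by confocal microscopy, and cytoplasmic GFP was measured per cell, with images holding under 100 cells discarded. The reported value is the median over replicates of each plate's modified Z-score of GFP intensity. For this score, scaling used 1.4826 × median absolute deviation.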

Srxn1-GFP intensity median modified Z-score, active:
COc1cc2occ(-c3ccccc3)c(=O)c2c(OC)c1C [euspeclibcmpd2367] 3.02
N=C(N)SCCN [euspeclibcmpd1761] 3.8
Cc1ccc(-c2cc(C(F)(F)F)nn2-c2ccc(S(N)(=O)=O)cc2)cc1 [euspeclibcmpd595] 2.01
COc1c(-c2coc3cc4c(cc3c2=O)CC(OC(C)=O)C(C)(C)O4)ccc2c1C=CC(C)(C)O2 (centres undefined) [euspeclibcmpd1654] 13.6
Cc1coc2c1C(=O)C(=O)c1c-2ccc2c1CCCC2(C)C [euspeclibcmpd1647] 2.22
N#C/C(=C\c1ccc(SC(F)(F)F)cc1)c1nnc2n1CCCCC2 2.21
O=c1[nH]c(=O)n(C2C[C@H](O)[C@@H](CO)O2)cc1C(F)(F)F (some centres undefined) [euspeclibcmpd660] 2.21
CO[C@H]1CC(O[C@@H]2/C(C)=C/C[C@@H]3C[C@@H](C[C@]4(CC[C@H](C)[C@@H](C5CCCCC5)O4)O3)OC(=O)C3=CC(C)C(=NO)C4OC/C(=C\C=C\[C@@H]2C)[C@@]34O)O[C@@H](C)C1O (some centres undefined) [euspeclibcmpd601] 8.72
COc1ccccc1-c1cc(=O)c2c(OC)cccc2o1 [euspeclibcmpd2107] 2.2
Cc1nc2sccn2c(=O)c1CCN1CCC(=C(c2ccc(F)cc2)c2ccc(F)cc2)CC1 [euspeclibcmpd532] 7.86
O=C(C=Cc1ccccc1)c1ccc(O)cc1O [euspeclibcmpd1990] 2.48
CCCc1nc2c(C)cc(-c3nc4ccccc4n3C)cc2n1Cc1ccc(-c2ccccc2C(=O)O)cc1 [euspeclibcmpd729] 3.15
CCCCc1c(O)n(-c2ccc(O)cc2)n(-c2ccccc2)c1=O [euspeclibcmpd223] 13.1
Cn1cnc([N+](=O)[O-])c1Sc1ncnc2[nH]cnc12 [euspeclibcmpd29] 2.86

Srxn1-GFP intensity median modified Z-score, inactive:
O=C(O)c1cc(N=Nc2ccc(O)c(C(=O)O)c2)ccc1O [euspeclibcmpd2114] -0.278
CC(C)(Oc1ccc(Cl)cc1)C(=O)O [euspeclibcmpd1029] -0.706
Cc1c(N=c2[nH]cccc2C(=O)O)cccc1C(F)(F)F [euspeclibcmpd1313] 0.328
O=C(O)CCCCCCCC(O)C(O)CCCCCCO (stereo not drawn) [euspeclibcmpd1577] -0.245
N=c1ccn(C2O[C@H](CO)[C@@H](O)[C@H]2O)c(=O)[nH]1 (some centres undefined) [euspeclibcmpd2152] -0.285
N=c1[nH]c(=O)c2ncn(COC(CO)CO)c2[nH]1 [euspeclibcmpd487] 0.251
CCOC(=O)OC(C)OC1=C(C(=O)N=c2cccc[nH]2)N(C)S(=O)(=O)c2ccccc21 (centres undefined) [euspeclibcmpd1195] 0.103
NC(=O)c1cc[n+](C=C2CSC3C(NC(=O)C(c4ccccc4)S(=O)(=O)O)C(=O)N3C2C(=O)O)cc1 (centres undefined) [euspeclibcmpd2133] -0.143
O=c1ccc2ccc(O)cc2o1 [euspeclibcmpd1541] -0.459
COc1cnc(=NS(=O)(=O)c2ccc(N)cc2)[nH]c1 [euspeclibcmpd408] -0.161
O=C(O)c1cccnc1 [euspeclibcmpd2043] -0.519
C[C@@H]1CC[C@@]2(OC1)OC1CC3C4CC=C5C[C@@H](O)CC[C@]5(C)C4CC[C@]3(C)C1[C@@H]2C (stereo partly drawn) [euspeclibcmpd1355] -0.393
COc1cc(O)c2c(c1)C(=O)c1cc(C)cc(O)c1C2=O [euspeclibcmpd1472] 0.0189
COc1ccc2c(=O)cc(-c3ccccc3OC)oc2c1 [euspeclibcmpd2182] 0.253
CC(=O)O[C@]1(C(C)=O)CCC2C3=CC(C)=C4CC(=O)CCC4(C)C3CCC21C (some centres undefined) [euspeclibcmpd180] 0.562
O=C1C(CCC(O)c2ccc(F)cc2)[C@@H](c2ccc(O)cc2)N1c1ccc(F)cc1 (some centres undefined) [euspeclibcmpd714] 1.03
CCC1OC(=O)C(C)C(=O)C(C)[C@@H](OC2O[C@H](C)C[C@H](N(C)C)[C@H]2O)[C@](C)(OC)CC(C)C(=O)C(C)[C@@H]2N(CCCCn3cnc(-c4cccnc4)c3)C(=O)O[C@]12C (some centres undefined) [euspeclibcmpd733] -0.17
COc1cc2c(cc1OC)C1C(=O)c3c(O)cc4c(c3OC1CO2)C=CC(C)(C)O4 (centres undefined) [euspeclibcmpd1478] 1.56
CC(C)NCC(O)COc1ccc(CC(N)=O)cc1 (centres undefined) [euspeclibcmpd387] -0.166
CC(=O)NC(CC(=O)NC(CCC(=O)O)C(=O)O)C(=O)O (stereo not drawn) [euspeclibcmpd1295] -0.164
CC1(C(=O)O)CCC2(C)CCC3(C)C(=C2C1)CC(=O)C1C2(C)CCC(O)C(C)(C)C2CCC13C (stereo not drawn) [euspeclibcmpd1963] -0.0731
COc1ccc([C@H]2Oc3cc(OC)cc(OC)c3C[C@H]2O)cc1 [euspeclibcmpd1383] 0
Cc1cc(=NS(=O)(=O)c2ccc(N)cc2)[nH]o1 [euspeclibcmpd278] -0.427
CCCCCCCCCCOc1cc2c(=O)c(C(=O)OCC)c[nH]c2cc1OCC [euspeclibcmpd775] 0
O=c1[nH]cnc2[nH]cnc12 [euspeclibcmpd1584] 0.249
CC1(C)CC2C(=O)CCC3OC3(C)CCC21 (stereo not drawn) [euspeclibcmpd2011] -0.362
Cc1cccc(Nc2ccccc2C(=O)OCC#N)c1C 0.491
CC(=O)O[C@@H]1C[C@@]23C[C@@]24CC[C@H](O[C@@H]2OC[C@@H](O)[C@H](O)[C@H]2O)C(C)(C)C4CCC3[C@]2(C)C[C@@H]3OC4(C[C@@H](C)[C@@H]3[C@@]12C)O[C@H](O)[C@]1(C)O[C@H]41 (some centres undefined) [euspeclibcmpd2415] 0.583
CC[C@H]1OC(=O)C(C)[C@@H](O[C@H]2C[C@@](C)(OC)[C@@H](O)[C@H](C)O2)[C@H](C)[C@@H](O[C@@H]2O[C@H](C)C[C@H](N(C)C)[C@H]2O)[C@](C)(O)C[C@@H](C)[C@@H]2N[C@@H](COCCOC)O[C@H]([C@H]2C)[C@]1(C)O (some centres undefined) [euspeclibcmpd652] -0.125
C[C@]12C=CC(=O)CC1=CCC1C3C[C@@H](O)[C@](O)(C(=O)CO)[C@@]3(C)C[C@H](O)[C@@]12F (stereo partly drawn) [euspeclibcmpd302] -0.809
O=C1C(CO)OC(O)C(O)C1O (centres undefined) [euspeclibcmpd526] -0.212
CN1CCC(c2c3ccccc3cc(=O)c3sccc23)CC1 [euspeclibcmpd331] 0.863
Cc1cc(-c2ccccc2)n[nH]c1=NCCN1CCOCC1 [euspeclibcmpd383] 1.08
CC(C)[N+]1(C)C2CC[C@H]1C[C@@H](OC(=O)C(CO)c1ccccc1)C2 (some centres undefined) [euspeclibcmpd162] 0.508
CCOC(=O)c1ccc(O)cc1 [euspeclibcmpd974] -0.257
CCCC[C@@H](CC)COC(=O)C(C#N)=C(c1ccccc1)c1ccccc1 [euspeclibcmpd936] 0.649
CC[C@H]1OC(=O)C(C)[C@@H](O[C@H]2C[C@@](C)(OC)[C@@H](O)[C@H](C)O2)[C@H](C)[C@@H](O[C@@H]2O[C@H](C)C[C@H](N(C)C)[C@H]2O)[C@](C)(O)CC(C)C(=O)C(C)[C@@H](O)[C@]1(C)O (some centres undefined) [euspeclibcmpd2296] -0.138
CCC(C)n1nccc1NC(=O)C(C)N1CCSCC1 (centres undefined) 0.365
Cc1cnc(C(=O)O)c[n+]1[O-] [euspeclibcmpd1196] -0.419
NC[C@@H]1O[C@H](O[C@@H]2[C@@H](CO)OC(O[C@@H]3[C@@H](O)[C@H](N)C[C@H](N)[C@H]3OC3O[C@H](CN)[C@@H](O)[C@H](O)[C@H]3N)[C@@H]2O)[C@H](N)[C@@H](O)[C@@H]1O (stereo partly drawn) [euspeclibcmpd206] 0.688
CC(=O)NC(CCC(N)=O)C(=O)O (centres undefined) [euspeclibcmpd1028] -0.425
CCn1c(O)c(-c2ccccc2)[nH]c1=O [euspeclibcmpd780] -0.504
CCOC(=O)c1c(C)cc(O)c(C=O)c1O [euspeclibcmpd1571] -0.398
O=C(COC(=O)C12CC3CC(C1)CC(c1ccccc1)(C3)C2)Nc1ncc(C(F)(F)F)cc1Cl 1.42
OCc1c[nH]c2ccccc12 [euspeclibcmpd1454] 0.00439
COC1C(=O)C(=O)c2c(cc3oc(C(C)=O)c(O)c3c2O)C1=O (stereo not drawn) [euspeclibcmpd1523] 0.196
C[C@H]1c2cccc(O)c2C(=O)C2C(=O)[C@]3(O)C(=O)C(C(N)=O)C(=O)C(N(C)C)[C@@H]3[C@@H](O)[C@@H]21 (some centres undefined) [euspeclibcmpd105] -1.04
CO[C@H]1C[C@H](O[C@@H]2C(C)C(=O)O[C@H](C)[C@H](C)[C@H](OC(C)=O)C(C)C(=O)[C@@]3(CO3)C[C@H](C)[C@H](OC3O[C@H](C)C[C@H](N(C)C)[C@H]3OC(C)=O)[C@H]2C)O[C@@H](C)[C@@H]1OC(C)=O (some centres undefined) [euspeclibcmpd623] -0.159
COC(=O)C1=C(C)N=C(C)C(C(=O)OC(C)C)C1c1cccc2nonc12 (centres undefined) [euspeclibcmpd996] -0.132
OC[C@@H](O)[C@H](O)[C@@H](O)[C@H](O)CO [euspeclibcmpd2232] 0.317
